Values without a mark were called inactive. No rule for the calls is given here.

The target of the assay is Pantothenate synthetase (Mycobacterium tuberculosis (strain ATCC 25618 / H37Rv)) (UniProt P9WIL5). Description: Recombinant Mtb pantothenate synthetase (PanC) inhibitors, coupled enzyme, confirmatory (AID 375).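 Also: 0% = full reaction with vehicle and 100% = no enzyme background.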 As to conditions: coupled enzyme assay; at 10 µM, active compounds read high.
Sequence of Pantothenate synthetase (Mycobacterium tuberculosis (strain ATCC 25618 / H37Rv)) (P9WIL5 whole entry, looked up): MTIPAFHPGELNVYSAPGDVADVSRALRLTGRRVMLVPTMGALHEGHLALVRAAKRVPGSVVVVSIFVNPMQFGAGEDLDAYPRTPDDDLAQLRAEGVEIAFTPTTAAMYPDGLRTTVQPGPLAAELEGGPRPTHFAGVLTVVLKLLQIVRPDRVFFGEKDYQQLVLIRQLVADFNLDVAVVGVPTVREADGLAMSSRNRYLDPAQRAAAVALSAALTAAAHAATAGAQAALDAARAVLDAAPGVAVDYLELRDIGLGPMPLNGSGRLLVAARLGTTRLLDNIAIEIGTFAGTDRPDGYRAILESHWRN
With `CN(Cc1cccs1)c1ncnc2sccc12`, the inhibition was 0%.

Turning to `CCN(CC(=O)Nc1ccc(S(N)(=O)=O)cc1)S(=O)(=O)c1cc(C)ccc1OC`, the inhibition was 6%.

With `Cc1ccccc1C(=O)N1CCC(C(=O)Nc2ccc(S(=O)(=O)N3CCCC3)cc2)CC1`, the inhibition is 3%.

For `COc1ccc(C(=O)Nc2ccc(C)cn2)c(OC)c1`, the inhibition is 0%.

On to `O=C(CSc1nnc(-c2ccco2)n1-c1ccccc1)N1CCN(C(=O)c2ccco2)CC1`, for which the inhibition was 0%.

Take `C=CCN=C1SCC(=O)N1S(=O)(=O)c1ccc(C)cc1`: the inhibition was 0%.

Regarding `Cc1onc(-c2ccccc2Cl)c1C(=O)Nc1cccc(-c2cn3cccnc3n2)c1`, the inhibition was 7%.

As for `COC(=O)C1=C(CSCc2ccco2)NC(=O)NC1c1cc(C)ccc1C` (stereo not given), the inhibition is 3%.

With `CCC(=O)OC1(C#CCOc2ccc(OC)cc2)CCN(C)CC1`, the inhibition was 0%.

Turning to `O=C(CNC1CCCCCC1)Nc1ccc(S(=O)(=O)NC2CC2)cc1`, the inhibition was 2%.

`O=C(C1=C(O)C(=O)N(Cc2ccccc2)C1c1ccncc1)c1ccco1` (stereo not given): the inhibition was 0%.

For `Cc1c(NS(=O)(=O)c2ccc3c(c2)c(=O)n(C)c(=O)n3C)c(=O)n(-c2ccccc2)n1C`, the inhibition was 14%.

Turning to `c1cncc(-c2nc3c4ccccc4nc(N4CCC(N5CCCCC5)CC4)n3n2)c1`, the inhibition is 0%.

Take `COc1ccc(-c2nc(N)nc(C)c2Oc2ccccc2Br)c(O)c1`: the inhibition was 0%.

As to `CC1=C(C(=O)OCCOC(C)C)C(c2cc3c(cc2Br)OCO3)C2=C(CCCC2=O)N1` (stereo not given), the inhibition is 0%.

As to `N#CC(C(=O)NCCc1ccccc1)c1nc2ccccc2nc1N1CCOCC1` (stereo not given), the inhibition is 0%.

With `CC(=O)NC(CCS(C)(=O)=O)C(=O)Nc1cccc(C)c1C` (stereo not given), the inhibition is 0%.

On to `Cc1nc2sccn2c(=O)c1CCN1CCC(=C(c2ccc(F)cc2)c2ccc(F)cc2)CC1`, for which the inhibition is 0%.

As to `COC(=O)C1=C(C)N(c2ccc(C(=O)OC)cc2)C(=O)C1`, the inhibition is 0%.

As for `O=C(CN1CCN(Cc2ccc3c(c2)OCO3)CC1)N1CCc2[nH]c3ccc(F)cc3c2C1`, the inhibition was 0%.

`CC(=O)N1CCC(N(C(=O)Nc2ccc(C)c(C)c2)C2CCCC2)CC1`: the inhibition is 0%.

As to `N#Cc1c(N2C(=O)C3C4C=CC(C4)C3C2=O)sc2c1CCC2` (stereo not given), the inhibition was 0%.

Regarding `O=C(Cn1c(SCC(=O)N2CCCc3ccccc32)nc2ccccc21)N1CCCC1`, the inhibition is 0%.

`CC(=O)Nc1c(Cl)n(C(C)=O)c2ccccc12`: the inhibition was 7%.

Consider `COc1ccc(OC)c(S(=O)(=O)Nc2ccccc2SC)c1`, for which the inhibition is 3%.

Take `CCN1CCN(CCCNC(=O)c2cc3sccc3n2CC)CC1`: the inhibition was 0%.

For the compound `CCOC(=O)C1CCN(c2c(N3CCCCCC3)c(=O)c2=O)CC1`, the inhibition is 2%.

Regarding `CSc1ccccc1NC(=O)c1cnc2n(c1=O)CCS2`, the inhibition was 7%.

With `CCOC(=O)C1CCCN(C(=O)CNS(=O)(=O)c2ccc(Br)s2)C1` (stereo not given), the inhibition is 8%.

In the case of `CCCCCC(=O)N(CN1C(=O)CCC1=O)c1ccccc1`, the inhibition was 5%.

For the compound `O=c1[nH]c(N2CCc3ccccc32)nc2c1CCCC2`, the inhibition is 0%.

On to `Cc1ccccc1-c1nc(CN2CCC(C(=O)NCCCN3CCCC3)CC2)c(C)o1`, for which the inhibition was 0%.

For `CC(OC(=O)CNC(=O)C12CC3CC(CC(C3)C1)C2)C(=O)Nc1ccc(N2CCOCC2)cc1` (stereo not given), the inhibition was 0%.

Regarding `CC1=Nn2c(nnc2-c2ccc(F)cc2)SC1`, the inhibition was 0%.

For the compound `COc1ccc(Cl)cc1NC(=O)CCN1CCN(c2ccccc2C)CC1`, the inhibition is 0%.

With `CCOC(=O)c1c(NC(=O)c2ccn(CC)n2)sc2c1CCCC2`, the inhibition was 3%.

Consider `CN(C)C(=O)COc1ccc2cc(-c3ccccc3)c(=O)oc2c1`, for which the inhibition is 1%.

`O=C(NCC1CCCO1)C1CCCN(Cc2cnn(-c3ccccc3)c2-n2cccc2)C1` (stereo not given): the inhibition was 0%.

For `CCN1CCN(c2nc(C)nc3c2sc(=S)n3C)CC1`, the inhibition is 0%.

Turning to `CCOC(=O)COc1ccc(S(=O)(=O)N2CCc3ccccc3C2)cc1`, the inhibition was 0%.

As a reminder, the inhibition is the share of the control response that was lost under treatment.
